# About 13,000 (27%) of roughly 48,000 compounds showed an effect of 50% or more. This is one part of the list.
# Tested on: Wolbachia pipientis
# Test: Anti-Wolbachia Cell-Based Screen
# Assay type: functional
# Parameters: scale not given: in the data most compounds retested in dose-response had high values
# Conditions: 5 µM
row,SMILES,Percent Effect [%]
1,O=C(CN1CCCC1Cn1cccn1)NCCOc1cccc(F)c1 (configuration not stated),99.45
2,O=C(Cc1ccccn1)N1CCC2(CC1)CN(c1ncccn1)CCO2.O=C(O)C(F)(F)F.O=C(O)C(F)(F)F,8.931
3,Cn1cccc1CN1CCC2(CCCN(C(=O)c3cccnc3)C2)CC1.O=C(O)C(F)(F)F.O=C(O)C(F)(F)F,3.692
4,CC(=O)c1c(C)cc(C)c(CS(=O)(=O)c2nccn2C)c1C,-11.41
5,O=C(C1CCCC1)N1CC(c2nc(Cc3ccccc3)no2)C1,3.47
6,O=C(C1CCCCC1)N1CCCC([C@@H]2C[C@H](C(F)F)n3ncnc3N2)C1 (some centres not stated),100.7
7,CN(Cc1nnc(C2CC2)n1C)C1CCN(Cc2ccccc2)C1 (configuration not stated),-8.297
8,CCC1CN(C(=O)c2ccccc2C(C)=O)CCN1C(C)C (configuration not stated),1.877
9,O=C(c1cc(C2CC2)on1)N1CCC(Oc2ncccc2Br)CC1,12.65
10,CC(C(=O)NCc1ccc(-n2cncn2)nc1)n1ccnc1 (configuration not stated),-4.71
11,Cc1nc(CN2CCCC(CCc3ccccc3C(F)(F)F)C2)no1 (configuration not stated),-1.662
12,CNC(=O)NC(=O)COc1c(C(C)=O)ccc(Cl)c1Cl,18.02
13,COc1ncnc2c1CCN(C(=O)NCc1cccnc1)CC2.O=C(O)C(F)(F)F,5.156
14,COc1cccc(CNC(=O)N2CCN3CCNC(=O)C3C2)c1 (configuration not stated),-4.227
15,CCS(=O)(=O)N1C[C@H]2CN(Cc3cccnc3)C(=O)[C@H]2C1.O=C(O)C(F)(F)F,-7.035
16,Nc1nccc(N2CCC(Cc3ccccc3Cl)(C(=O)O)CC2)n1,-23.92
17,CC(C)(O)CCc1ccc(C(=O)NCC2CCCOC2)cc1 (configuration not stated),-16.45
18,O=C(CCO)N1CCC2(CCc3ccc(-c4ccoc4)cc32)CC1,-1.453
19,CCOC(=O)CNC(=O)Cn1c(-c2ccoc2)nc(C)c1C,117
20,Cl.Cl.O=C(NCc1cncc2c1CCN(CC1CCOC1)C2)c1ccco1 (configuration not stated),105
21,CCCn1cc(CNCC(c2ccc(C)s2)N2CCOCC2)cn1 (configuration not stated),19.75
22,Cc1ccc(OC2(C(=O)O)CCN(C(=O)c3cccs3)CC2)cn1,-10.49

row,SMILES,Percent Effect [%]
1,CCNc1cc2c(nn1)CCN(C(=O)Cc1c(C)nn(C)c1C)C2,126.1
2,CN(Cc1cnn(C)c1)Cc1nc(CCc2ccccc2)no1,8.219
3,COc1nn(C)c2c1CCCN(S(=O)(=O)c1ccccc1F)C2,9.619
4,COc1cccc(CN2CCC3(CCN(c4ncc(F)cn4)CC3)C2)c1.O=C(O)C(F)(F)F,-1.729
5,O=C([C@@H]1C[C@@H]2CCN(Cc3ccco3)C[C@H]2O1)N1CCCO1,-6.348
6,COC(=O)c1cnc(/C=C/c2ccc(C(=O)O)cc2)s1,-4.44
7,CNc1cc(C2CCCN2C(=O)CCc2cnn(C)c2C)ccn1 (configuration not stated),114.3
8,CCN(CC1CCOC1)C(=O)c1cccnc1N1CCOCC1 (configuration not stated),-1.739
9,CC(C)c1nn(C)c(Cl)c1CNCc1cccnc1N(C)C.Cl,4.509
10,O=c1oc(-c2ccc(F)cc2)nn1CCS(=O)(=O)c1ccccc1,3.372
11,Cc1nc(CN2C(=O)CCC23CCN(Cc2ccoc2)CC3)cs1.O=C(O)C(F)(F)F.O=C(O)C(F)(F)F,99.35
12,CCn1cnnc1C1CCN(C(=O)c2cc(F)ccc2OC)CC1,106.7
13,O=C(c1cc(C2CCCCN2C(=O)C2CCC2)n[nH]1)N1CCOCC1 (configuration not stated),97.85
14,Cc1noc(C2CCN(C(=O)CCNS(C)(=O)=O)CC2)n1,-0.9329
15,COCC1(Nc2nc(C)nc3c2cnn3C)CCCC1,115.3
16,O=C(c1ccccc1N1CCOCC1)N1CCCC1Cn1cccn1 (configuration not stated),-6.576
17,CC(C)C(NC(=O)Nc1ccccn1)c1cccs1 (configuration not stated),56.05
18,COCC(=O)N1CC[C@@H]2CN(Cc3ccccc3)S(=O)(=O)[C@@H]2CC1,-9.3
19,COc1cc2cc(C(=O)O)n(C)c2cc1OC,-4.689
20,CNC(=O)C1(c2cnccn2)CCCN1C(=O)c1ccn(C)n1 (configuration not stated),-6.037
21,COc1c(CNCC(O)c2cccc(F)c2)c(C)nn1C (configuration not stated),102.4
22,CCc1ccccc1OC1CN(CC2CCOC2)C1 (configuration not stated),1.155

row,SMILES,Percent Effect [%]
1,O=C(Nc1c(N2CCCC2)cccc1N1CCCC1)c1cnsn1,-3.532
2,Cn1nc(C#N)c2c1CN(C(=O)c1ccnnc1)CCC2,-0.2276
3,CCCc1n[nH]c(C2CN(C(=O)c3cccnc3N(C)C)CCO2)n1 (configuration not stated),106.9
4,CCCc1nc(C)c(C(=O)NC2CCN(CC(N)=O)CC2)s1,7.483
5,CC1(C)CC1(C(=O)N1CC(c2cccnc2)C1)c1ccc(F)cc1 (configuration not stated),-9.092
6,COc1ccc(CCN2CCCC(n3cncn3)C2)cc1 (configuration not stated),-2.484
7,CCC1COCCN1C(=O)CNC(=O)c1ccsc1 (configuration not stated),-5.336
8,O=C(O)c1ccccc1-c1ccc(CN2CCC(CO)C2)cc1 (configuration not stated),100.7
9,CCn1ccnc1CN1CCN(Cc2ccc(C#N)cc2)CC1,-17.04
10,Cc1ccc(-n2nc(C)c3c2NC(=O)CC3c2cnc(N)s2)cc1 (configuration not stated),19.39
11,Cc1ccc(CN(C)C(=O)c2n[nH]c(N)c2-c2ccccc2)o1,90.65
12,CC(C)CSc1ccc(-n2cccn2)nn1,-15.59
13,Cc1nn2cccnc2c1C(=O)NCc1ccccc1OC1CCC1,-16.31
14,Cc1nnn2c1COCC(CNC(=O)c1ccc3[nH]ccc3c1)C2 (configuration not stated),13.15
15,Cc1noc([C@H]2COC[C@H]3CN(C(=O)Cc4ccc(F)cc4)C[C@H]32)n1,-6.311
16,Cc1ccc2cc(C(=O)N3CCN(C(=O)c4ccoc4)CC3)[nH]c2c1,0.1699
17,COc1ccc(-c2nccnc2C2CCN(C(C)=O)CC2)cc1,-14.84
18,CC(NC(=O)Nc1nccs1)c1ccc(S(C)(=O)=O)cc1 (configuration not stated),7.495
19,Cn1c(C(=O)NC2CCCC2)nc2c1CCN(Cc1ccccc1)C2,4.267
20,Cc1nc(C)n(CC2CCCN(CCC(=O)N3CCOCC3)C2)n1 (configuration not stated),132.9
21,O=C(NCCCC(=O)N1Cc2ccccc2C1)NCc1cccnc1,2.963
22,COc1cccc(N2CCN(C(=O)C(O)c3ccccc3Cl)CC2=O)c1 (configuration not stated),0.2128

row,SMILES,Percent Effect [%]
1,NCCc1c(-c2ccccc2)[nH][nH]c1=O.O=C(O)C(=O)O,104.8
2,N#Cc1ncn(CCC(=O)Nc2c(Cl)cccc2Cl)n1,-3.932
3,Cc1ccc(C(N)=O)c(N2C[C@H]3OC(=O)N(C4CCCC4)[C@H]3C2)n1,112.7
4,COc1cc(Cl)c(C)cc1-n1nnc(C(=O)O)c1C,4.448
5,COc1ccnc(N2CCC(OCCN3CCCCC3)C2)n1 (configuration not stated),-2.392
6,O=C(NCCNc1cc(N2CCCC2)cnn1)Nc1ccccc1F,106.6
7,CN(CCc1ccccc1)c1cnn(CC(=O)N2CCSCC2)c(=O)c1,-7.275
8,Cn1cccc1C(=O)NCc1cn2c(n1)CN(S(=O)(=O)C1CC1)CC2,-2.289
9,CCn1cnnc1CNC(=O)c1ccc(Br)cc1F,-45.58
10,O=C(O)C(F)(F)F.O=C(c1cccc(Cl)c1)N1CCCC2(CCCNC2)C1 (configuration not stated),-4.426
11,CCOCCC(=O)N1CCCC(c2ncc[nH]2)C1 (configuration not stated),-13.21
12,C=Cc1ccc(C(=O)N2CCCC(Nc3ccc(F)cc3)C2)cc1 (configuration not stated),-17.89
13,CCN(CC(=O)NC(C)C)S(=O)(=O)N1CCC(C)C1 (configuration not stated),1.094
14,Cc1noc([C@@]23CCO[C@@H]2CCN(C(=O)CN(C)C)C3)n1,5.284
15,O=C(CC1CCCN1S(=O)(=O)N1CCCCC1)c1cccs1 (configuration not stated),-4.447
16,c1coc(-c2noc(CN3CCc4c(ncn4C4CC4)C3)n2)c1,-13.05
17,NC(=O)Cn1ccnc1C1CCCN(CCSc2ccccc2)C1 (configuration not stated),0.1316
18,CC(C)c1nc(C2CCCN2CC(=O)N2CCNC2=O)no1 (configuration not stated),0.9306
19,O=c1[nH]c(-c2ccc(F)c(F)c2)nc2c1CCNC2,-21.65
20,CC(C)CC(=O)N1CCC2(CC1)OC(C(N)=O)Cn1ccnc12.O=C(O)C(F)(F)F (configuration not stated),113.8
21,Cc1nnc2ccc(N3CCN(CCc4ccccn4)CC3)nn12,75.62
22,CCc1cnc(NCc2nc(CSC)no2)nc1,19.97

row,SMILES,Percent Effect [%]
1,CCc1nnc(CNCC2CCCN2c2cccnn2)o1 (configuration not stated),6.974
2,CC(C)C(=O)Nc1ccc(Oc2ccc3c(c2)OCO3)nc1,107.3
3,CC(C)CN(Cc1ccc(-n2cncn2)cc1)Cc1ccccn1,111.5
4,CC(C)N1CCc2ncn(C(C)C)c2C1C(=O)NCCN1CCCC1 (configuration not stated),-11.46
5,Cc1ccsc1CCNC(=O)CCC(=O)NC1CCCC1,-4.731
6,COCCN(Cc1cccc(C#N)c1)Cc1nnsc1Cl,9.531
7,CC(Cn1ccnc1)NC(=O)NCCNC(=O)C(C)C (configuration not stated),-18.32
8,CC(C)(C)c1ccn(C2(C(=O)O)CCN(c3ccncc3F)CC2)n1,0.05232
9,COc1ccc(-c2noc([C@@H](C)NC(=O)NC(C)(C)C)c2C(=O)O)cc1,-18.05
10,CN(C)S(=O)(=O)N1CCN(Cc2ccnc(N3CCCC3)n2)CC1,116.4
11,COc1cc(NC(=O)NCc2ccccn2)cc(OC)c1,6.3
12,CN(CCOc1ccccc1Cl)S(=O)(=O)N1CCOCC1,-15.33
13,CC(C)c1nccn1C1CCCN(C(=O)c2ccc3c(c2)COC3)C1 (configuration not stated),-6.912
14,COC(=O)[C@@H]1C[C@@H](O)CN1Cc1ccn(-c2ccc(F)cc2)n1,-13.47
15,O=c1ccc2c(n1CC1CC1)CCC(NS(=O)(=O)C1CC1)C2 (configuration not stated),-36.22
16,O=c1cc(-c2cccnc2)nc(-c2ccc(CN3CC[C@@H](O)C3)cc2)[nH]1,3.03
17,CC(C)CCCNC(=O)Nc1ccc(C(N)=O)c(Cl)c1,114.9
18,CCOc1ncccc1C(=O)N1CCCC1Cn1cc(C)cn1 (configuration not stated),90.55
19,COC1COC2(CCN(Cc3ccccc3Cl)CC2)C1.O=C(O)C(F)(F)F (configuration not stated),-10.24
